This is an account of results in PubChem BioAssay (EPA / NIEHS).

The source made the active and inactive calls. The calls were made as follows: active = hit-call score of the fitted dose curve at least 0.9, where 1 is the maximum; inactive = score below 0.9.

Read-out in the test: Interleukin-8 (IL8), CXCL8 (gene 3576)
The test is described as follows: BSK_LPS_IL8: BioMAP Diversity Plus: LPS Assay for Interleukin-8 (IL8) Biomarker Activity (AID 2283078). The conditions noted are these: primary human HUVEC with PBMC; actives raise or lower the signal. Here is the method: BSK_LPS is a cell-based, multiplexed-readout assay that uses umbilical vein endothelium and peripheral blood mononuclear cells, a human vascular primary cell co-culture, with measurements taken at 24 hours after chemical dosing in a 96-well plate.BSK_LPS_IL8 is an assay component measured in the BSK_LPS assay. It measures IL-8 antibody related to regulation of gene expression using ELISA technology.Data from the assay component BSK_LPS_IL8 was analyzed into 1 assay endpoint. This assay endpoint, BSK_LPS_IL8, was analyzed with bidirectional fitting relative to DMSO as the negative control and baseline of activity. Using a type of binding reporter, gain or loss-of-signal activity can be used to understand changes in the signaling as they relate to the gene CXCL8. Furthermore, this assay endpoint can be referred to as a primary readout, because this assay has produced multiple assay endpoints where this one serves a signaling function. To generalize the intended target to other relatable targets, this assay endpoint is annotated to the cytokine intended target family, where the subfamily is interleukins.
The levels of cell surface (or secreted, indicated by the prefix "s") biomarker endpoints were measured by ELISA. Overt cytotoxicity to cells in confluent adherent cultures (all systems other than the BT system) was assessed by measuring total protein levels using sulforhodamine B (SRB) staining in parallel cultures at the time of biomarker measurements, indicated as SRB endpoints. For proliferation assays for adherent cell types, individual cell types are cultured at sub-confluence and relative cell numbers quantified by SRB staining at time points optimized for each system (48 h: 3C and CASM3C systems; 72 h: BT and HDF3CGF systems; 96 h: SAg system). SRB was performed by staining cells with 0.1% SRB after fixation with 10% TCA and reading wells at 560 nm.Viability and proliferation of PBMC (T cells) was quantified by Alamar Blue reduction for the SAg and BT systems. For PBMC viability (referred to as PBMC Cytotoxicity within the assay endpoint names), cells were plated (75,000/well in a 96-well plate) and then chemical samples added for 1 h before addition of activators, SEB and TSST-1 (20 ng/mL final concentration each). Cells were incubated for 90 h. Then, Alamar Blue (20 uL/well) (Invitrogen, Cat DAL1100) was added for 6 h, and the plates were read with a fluorescence microplate reader at 546/580 nm (excitation/emission). For PBMC proliferation, cells were plated and activated as above but incubated for only 16 h prior to addition of Alamar Blue. Plates were read after 6 h.
On to `COC(=O)CCCC(=O)OC`, for which the result was inactive.

Consider `CC(COCC(C)OC(=O)c1ccccc1)OC(=O)c1ccccc1` (stereo not given), for which the result was inactive. As for `O=C1c2c(O)cccc2Cc2cccc(O)c21`, the outcome was inactive. With `Cc1c(C)c2c(c(C)c1O)CCC(C)(COc1ccc(CC3SC(=O)NC3=O)cc1)O2` (stereo not given), the AC50 is 32.1 µM (active). Consider `C=CCCCCCCCCCCCC`, for which the outcome was inactive. For `N[C@@H](Cc1c[nH]c2ccccc12)C(=O)O`, the result was inactive. With `S=c1[nH]c2ccccc2s1`, the result was inactive.

With `Cc1cn([C@H]2C=C[C@@H](CO)O2)c(=O)[nH]c1=O`, the result was inactive. The same measure, in the same setting: then `O=C(O)c1[nH]n(-c2ccc(S(=O)(=O)O)cc2)c(=O)c1N=Nc1ccc(S(=O)(=O)O)cc1`, with “inactive”. For `O=NO`, the result was inactive. Still for that read-out and setting: under `CC(C)c1cccc(C(C)C)c1` stands “inactive”; under `CC(=O)OC1CC(C)OC(C)O1` (stereo not given), “inactive”; under `CN(C)C(=O)NC1(c2ccccc2)CCN(CC[C@@]2(c3ccc(F)c(F)c3)CN(C(=O)c3ccccc3)CCO2)CC1`, “inactive”. On the same count and under the same terms, then `O=C(Oc1ccccc1)c1cccc(C(=O)Oc2ccccc2)c1`, with “inactive”. The same measure, in the same setting: then `c1ccc2occc2c1`, with “inactive”; and `NC(=Nc1ccccc1)Nc1ccccc1`, with “inactive”. Consider `O=C1NC(=O)C(c2ccccc2)(c2ccccc2)N1`, for which the outcome was inactive. Still for that read-out and setting: under `CCCCCCCCCCCCCCOS(=O)(=O)O` stands “inactive”.

Take `CCCCc1nc2cccnc2n1Cc1ccc(-c2ccccc2-c2nnn[nH]2)cc1`: the result was inactive.

Take `CCCC[C@H]1CN(CC2CCOCC2)C(=O)OC12CCN(C1(C)CCN(C(=O)c3c(C)ncnc3C)CC1)CC2`: the result was inactive. Still for that read-out and setting: under `CC(=O)O` stands “inactive”; under `NCCOCCOCCN`, “inactive”.

Take `Nc1nc(Cl)nc2c1ncn2[C@H]1C[C@H](O)[C@@H](CO)O1`: the AC50 is 0.628 µM (active). For `Cc1ccc(C(C)(C)C)c(O)c1`, the result was inactive.

Take `O=C(O)CC(O)(CC(=O)O)C(=O)O`: the outcome was inactive. Still for that read-out and setting: under `CC1=C(C)S(=O)(=O)CCS1(=O)=O` stands “inactive”. Still for that read-out and setting: under `CCc1cc(C2=C(C(=O)O)N(c3ccccc3C(F)(F)F)S(=O)(=O)c3ccccc32)cc2c1OCO2` stands “inactive”.

For `CC(=O)OCC(COC(C)=O)OC(C)=O`, the outcome was inactive. In the case of `OCC(CO)n1cnc(-c2ccc(F)cc2)c1-c1ccnc(Oc2ccccc2)n1`, the concentration at half-maximal activity (AC50) was 0.544 µM (active). On to `CC1(C)C(=O)NC(=O)N1CO`, for which the result was inactive.

With `COC(=O)CCC(=O)OC`, the outcome was inactive. On the same count and under the same terms, under `CCCCCCCC(=O)OC` stands “inactive”; under `NC=O`, “inactive”. For the compound `CCCCC(CC)COC(=O)CCCCCCCC(=O)OCC(CC)CCCC` (stereo not given), the outcome was inactive. On to `Cc1ccc(-c2cc(C(F)(F)F)nn2-c2ccc(S(N)(=O)=O)cc2)cc1`, for which the AC50 is 35.6 µM (active). Regarding `O=C(O)c1cccnc1`, the outcome was inactive.

As for `CCN(CC)CCOc1ccc(C(=C(Cl)c2ccccc2)c2ccccc2)cc1`, the concentration at half-maximal activity (AC50) was 11.3 µM (active). As for `CCc1nc(N)nc(N)c1-c1ccc(Cl)cc1`, the outcome was inactive. With `Oc1ccccc1O`, the outcome was inactive.

With `CC(N)=O`, the result was inactive.

The term AC50 denotes the midpoint of the concentration-response curve, whichever way the signal moves.
